FLuc inh – inhibitors of firefly (Photinus pyralis) luciferase. purified P. pyralis luciferase, luminescence, biochemical. Potency, µM (highest dose often 115 µM), hits mostly inhibitors. actives 2.5% (n = 76,000); further: nearly all actives have a fitted effect of over 65% in size
Target sequence (P08659 whole entry, looked up): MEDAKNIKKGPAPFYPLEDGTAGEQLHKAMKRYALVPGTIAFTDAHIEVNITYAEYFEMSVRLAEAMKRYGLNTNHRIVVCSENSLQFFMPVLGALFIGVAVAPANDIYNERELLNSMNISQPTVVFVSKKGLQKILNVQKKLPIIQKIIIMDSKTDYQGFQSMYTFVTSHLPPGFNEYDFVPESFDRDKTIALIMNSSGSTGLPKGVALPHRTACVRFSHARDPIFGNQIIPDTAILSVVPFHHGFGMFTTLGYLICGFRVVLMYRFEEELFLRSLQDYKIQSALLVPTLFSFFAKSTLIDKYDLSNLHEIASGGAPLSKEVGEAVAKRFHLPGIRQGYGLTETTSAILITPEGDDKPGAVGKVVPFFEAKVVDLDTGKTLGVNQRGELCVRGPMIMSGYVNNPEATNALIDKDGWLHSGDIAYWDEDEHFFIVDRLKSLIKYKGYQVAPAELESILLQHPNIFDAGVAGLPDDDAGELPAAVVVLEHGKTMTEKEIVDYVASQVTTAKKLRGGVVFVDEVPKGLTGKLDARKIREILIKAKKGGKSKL
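Purified P. pyralis luciferase (10nM final) in 50mM Tris acetate pH 7.5, 10mM Mg acetate, 0.01% Tween-20, 0.05% BSA with 10uM D-luciferin and 10uM ATP. Compounds titrated qHTS. Luminescence imaged on CCD.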
HEK293 viab – cell viability loss counter-screen; HEK-293-SNCA-luc viability, GF-AFC fluorescence, 24 h; Potency, µM (doses to about 57.1 µM), for the others: top-dose activity change, negative = cytotoxicity, most hits filed as cytotoxic; actives 0.12% (n = 150,000); AID 1671193;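 further: 0% = DMSO-treated cells and -100% = medium-only wells without cells; nearly all actives have a fitted effect of over 30% in size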
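HEK-293-SNCA-luc cells (1500/well) plated 24 h, then exposed 24 h to a dilution series; GF-AFC added 30 min at 37C, fluorescence 405/540 nm; normalised to medium-only and DMSO wells, Hill fit.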
NIH3T3 tox – kills NIH 3T3 cells; NIH 3T3 viability, CellTiter-Glo ATP luminescence, 48-72 h; Potency, µM (doses to about 96.7 µM), without a hit: at the highest dose activity change, negative = cytotoxicity, actives largely listed as inhibitors; actives 4.3% (n = 94,000); AID 1345082; further: nearly all actives have a fitted effect of over 55% in size
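Luminescent ATP readout (CellTiter-Glo, 10 min RT) after 48 or 72 hr compound exposure of NIH 3T3 cells seeded at 400 cells/well in 1536-well format; quantitative HTS.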
SNCA expr inh – inhibitors of alpha-synuclein (SNCA) gene expression | actives 0.17% (n = 140,000) | HEK-293 SNCA-luciferase knock-in, luminescence, 24 h | Potency, µM (highest dose often 57.2 µM), inactives show at the top dose activity change, negative = inhibition, most hits filed as inhibitors;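 further: plate controls were DMSO cells for no effect and cell-free wells for full effect; nearly all actives have a fitted effect of over 45% in size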
HEK cytotox – HEK 293 cell cytotoxicity. actives 6.6% (n = 94,000). AID 1345083. HEK 293 viability, ATP luminescence (CellTiter-Glo), 48-72 h. Potency, µM (top dose mostly 115 µM), for the others: at the highest dose activity change, negative = cytotoxicity, actives largely listed as inhibitors; further: nearly all actives have a fitted effect of over 60% in size
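HEK 293 cells seeded at 250 cells/well were exposed to compound for 48 or 72 hr at 37 degree Celsius. Viability taken as ATP content by CellTiter-Glo luminescence.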
hNpr1 antagonist – blocks ANP-stimulated signaling of human Npr1 receptor | actives 1.6% (n = 76,000) | HEK293 hNpr1 GloSensor cGMP, ANP-stimulated luminescence | Potency, µM (titrated, usually from 46.3 µM), for inactives: top-dose activity change, negative = inhibition, most hits filed as inhibitors | AID 1347048 | P16066; calls by dose curve; further: nearly all actives have a fitted effect of over 60% in size
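Compound pre-incubated 30 min at room temperature on GloSensor-loaded HEK293 cells stably carrying hNpr1 and the pGS-40F cGMP biosensor. Stimulation uses hNppA at 0.1 nM final; luminescence is taken at baseline and 20 min post-agonist.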
Numbers without * were called inactive; i = inactive; ? = inconclusive; / = not tested or not shown; [ ] = dose if it differs, or a comment. Compounds with a hit are over-represented: about 7.2% of the library has one in this group of screens. Unless noted, the call rests on the fitted dose curve; in most records, active means well fitted curve in the direction sought with a large enough effect; inconclusive means small, poorly fitted or top-dose-only effect, or another doubt; inactive means no such curve, though single readings can be large; an effect the other way counts as inactive or inconclusive. Unless noted, on the % scale 0 is the no-effect control and ±100 the full control effect; potency means the concentration at half of the fitted maximal effect.

SMILES	FLuc inh	HEK293 viab	NIH3T3 tox	SNCA expr inh	HEK cytotox	hNpr1 antagonist
COc1cccc(-c2cccc(CN3CCCC3C(=O)NC(C)C)c2)c1 (stereo unspecified)	/	-13.4%[87.6 µM]	?	-5.5%[87.6 µM]	?	/
COc1cccc(C(=O)N2CCC(N3C(=O)c4c(c(C)nn4-c4ccccc4)C3C)CC2)c1 (stereo unspecified)	/	/	?	/	39.8µM*	/
N#Cc1ccc(C(=O)Nc2ccc([C@@H](O)[C@H]3COCC(=O)N3)cc2)cc1	i	1.1%[87.6 µM]	-12.5%[174 µM]	-13.1%[87.6 µM]	2.6%[172 µM]	1.8%[70.6 µM]
COC1CN(c2cccc(F)c2)C12CCN(C(=O)C1CCC1)CC2 (stereo unspecified)	i	-5.1%	-19.4%	7.2%	?	2.8%
O=C(CNS(=O)(=O)c1cccs1)N1CCN(c2ccccc2F)CC1	/	-2.7%	/	83.8%	/	/
CCC(=O)N1CCN(c2nc3c(s2)CC(C(=O)Nc2ccc(F)cc2)CC3)CC1 (stereo unspecified)	i	?	31.6µM*	?	12.6µM*	?
Cc1nnc([C@H]2CCN(Cc3ccco3)C2)o1	i	2.8%[87.6 µM]	-19.6%[230 µM]	-14.3%[87.6 µM]	3.4%[230 µM]	0.4%[70.6 µM]
CC(=O)N1CCC2(C1)C(=O)N(CCc1ccccc1)c1ccccc12 (stereo unspecified)	i	-0.2%	?	6.7%	-8.5%	34.2%
Clc1cccc(CN2CC[C@H](c3nc4ccccc4o3)C2)c1	i	7.6%[87.6 µM]	-20.0%[174 µM]	17.8%[87.6 µM]	?	-7.3%[70.6 µM]
Cc1ccc(NC(=O)CCC2CCN(C(=O)c3ccccc3)CC2)cc1F	?	-3.1%	?	108.7%	28.2µM*	-25.7%
CN1C(=O)CCc2cc(NC(=O)Cc3ccc(Cl)cc3)ccc21	i	5.1%	?	11.7%	?	-1.5%
Cc1ccccc1C(=O)N1CCCC(N2C(=O)c3c(c(C)nn3-c3ccccc3)C2C(C)C)C1 (stereo unspecified)	/	/	39.8µM*	/	22.4µM*	/
CCOCCCNC(=O)C1CCCN1Cc1cccc(-c2cccc(OC)c2)c1 (stereo unspecified)	/	-5.0%	31.6µM*	-5.2%	25.1µM*	/
O=C1NC(=NC2CCCC2)C2(CCN(Cc3ccc(F)cc3)C2)N1c1cccnc1 (stereo unspecified)	/	-0.6%	22.4µM*	-0.5%	-14.9%	/
C=CCN(C)C(=O)[C@@H](C)C1CC[C@@]2(C)Cc3sc(NCCCC)nc3[C@@H](C)[C@@H]2[C@H]1O (stereo partly specified)	?	-17.4%[87.6 µM]	35.5µM*	-0.9%[87.6 µM]	?	-12.6%[70.6 µM]
Cc1noc2c(-c3cccnc3)cc(-c3cccc(C(F)(F)F)c3)nc12	i	0.0%[87.6 µM]	?	8.8%[87.6 µM]	?	-17.1%[70.6 µM]
CC(=O)N1CCN(C(=O)c2cc(-c3ccccc3F)nc3c2cnn3C)CC1	/	/	-18.0%	/	1.4%	/
O=C(c1ccsc1)N1CCCn2cc(-c3ccccc3)nc21	39.8µM*	2.6%	4.0%	157.8%	?	-2.5%
O=C(Nc1cnc(-c2ccc(F)cc2)nc1)c1ccco1	3.55µM*	0.2%	-15.4%	114.4%	?	-20.3%
O=C(NCC1CC1)c1cc(-c2cccs2)c2cccn2n1	/	-10.4%[87.6 µM]	?	89.4%[87.6 µM]	70.8µM*	/
COc1ccc(Cl)cc1-c1ccc2c(c1)C(=O)N1CCN(C(=O)C3CCCCC3)C[C@@H]1C(=O)N2	i	-2.5%	44.7µM*	-23.3%	?	1.9%
O=C(CCC1CCN(C(=O)c2ccccc2F)CC1)NCCCc1ccccc1	i	-4.0%	-15.6%	-23.4%	?	-14.4%
Cc1ccc(NC(=O)c2cc3n(n2)CC(c2ccc4c(c2)OCO4)OC3)cc1 (stereo unspecified)	?	4.6%	?	-4.1%	?	?
O=C1Nc2ccc(-c3cccc(C(F)(F)F)c3)cc2C(=O)N2CCN(C(=O)c3ccccc3)C[C@H]12	?	?	?	?	20µM*	?
C=CCOc1c(OC)ccc2c1CN(Cc1ccccc1)C(=O)CCN2CC(O)COc1ccc(OC)cc1 (stereo unspecified)	/	/	39.8µM*	/	?	/
SMILES	FLuc inh	HEK293 viab	NIH3T3 tox	SNCA expr inh	HEK cytotox	hNpr1 antagonist
CCC(C)NC(=O)CC1=CSC2=NC(C)=C(C(=O)OC)C(c3cccc([N+](=O)[O-])c3)N12 (stereo unspecified)	i	-26.3%	-11.2%	2.4%	?	-5.7%
CN1C(=O)[C@@H]2C[C@@H](CN2Cc2nccs2)Oc2ccccc21	i	-9.3%[87.6 µM]	-5.7%[138 µM]	12.6%[87.6 µM]	?	1.1%[70.6 µM]
COc1ccccc1-c1ncc2c(n1)OCCN(Cc1ccc(F)cc1F)C2=O	i	3.1%[87.6 µM]	?	14.7%[87.6 µM]	-35.1%[172 µM]	-3.2%[70.6 µM]
CN(Cc1ccc(F)cc1)C(=O)c1cn(Cc2ccccc2C(F)(F)F)nn1	i	?	?	?	7.94µM*	4.4%
CS(=O)(=O)N1CC(F)(F)C[C@H]1c1nc(-c2ccncc2)no1	i	3.4%	i	-14.7%	-7.3%	1.1%
Cc1nc(-c2ccc(F)cc2)n(CC(=O)Nc2ccc(F)c(Cl)c2)c(=O)c1CCO	i	?	?	?	35.5µM*	-23.6%
COc1ccc(-c2cccc(C(=O)NCc3ccc(C(F)(F)F)cc3)c2)nn1	/	/	?	/	39.8µM*	/
O=C(C[C@@H]1CCNC[C@@H]1Cc1cc(-c2ccccc2)on1)NCc1cccs1	i	-5.2%[87.6 µM]	?	30.9%[87.6 µM]	89.1µM*	-3.4%[70.6 µM]
CO[C@H]1C[C@@H](O)C12CCN(C(=O)Cn1cc(C)c(=O)[nH]c1=O)CC2	i	-11.6%	-7.6%	?	-2.7%	-1.9%
CC1(COc2cccnc2)COc2ccc(C(=O)NCCc3ccccc3)cc2N1 (stereo unspecified)	?	-21.8%[87.6 µM]	?	11.6%[87.6 µM]	?	8.91µM*
COc1ccc(-c2noc([C@@H]3C[C@@H](O)CN3Cc3ccccc3)n2)cc1	?	-10.0%[87.6 µM]	?	152.8%[87.6 µM]	?	-30.3%[70.6 µM]
CN(C)Cc1cccc(-c2cc3c(ccn3Cc3cccnc3)c(C3=CCOCC3)n2)c1	i	-28.9%[87.6 µM]	?	9.4%[87.6 µM]	35.5µM*	0.2%[70.6 µM]
O=C1CCN(C(=O)COc2ccccc2)CCCC(C(=O)NCc2ccccc2)CCN1 (stereo unspecified)	i	-10.4%	-24.1%	40.3%	-11.7%	-8.4%
O=C(NCCc1ccc(F)cc1)C1CCCN1Cc1ccc(-c2cncnc2)cc1 (stereo unspecified)	/	-10.5%	?	?	?	/
CC(C)(C)c1ccc(-c2cc(C[C@H]3CNCC[C@H]3CC(=O)NCc3ccc(F)cc3)no2)cc1	i	-2.7%	25.1µM*	-5.0%	28.2µM*	1.3%

Screens deposited in PubChem by National Center for Advancing Translational Sciences (NCATS).
